The record followed here is PubChem BioAssay (EPA / NIEHS).

Active and inactive are the calls of the source. The calls were made as follows: active = hit-call score of the fitted dose curve at least 0.9, where 1 is the maximum; inactive = score below 0.9.

A short description of this assay: APR_HepG2_StressKinase_72hr: Apredica 72-hour HepG2 Assay for Stress Kinase (AID 2282921). To be noted: HepG2 stress kinase (phospho-c-Jun) imaging, actives raise or lower the signal. As to the method: APR_HepG2_72hr is a cell-based, multiplexed-readout assay that uses HepG2, a human liver cell line, with measurements taken at 72 hours after chemical dosing in a 384-well plate.APR_HepG2_StressKinase_72hr is one of 10 assay component(s) measured or calculated from the APR_HepG2_72hr assay. It is designed to make measurements of enzyme activity, a form of enzyme reporter, as detected with fluorescence intensity signals by HCS Fluorescent Imaging technology.Data from the assay component APR_HepG2_StressKinase_72hr was analyzed into 1 assay endpoint. This assay endpoint, APR_HepG2_StressKinase_72hr, was analyzed with bidirectional fitting relative to DMSO as the negative control and baseline of activity. Using a type of enzyme reporter, measures of protein for gain or loss-of-signal activity can be used to understand the signaling at the pathway-level as they relate to the gene . Furthermore, this assay endpoint can be referred to as a primary readout, because this assay has produced multiple assay endpoints where this one serves a signaling function. To generalize the intended target to other relatable targets, this assay endpoint is annotated to the cell cycle intended target family, where the subfamily is stress response.
Cells were treated with dimethyl sulfoxide (DMSO) as a solvent control at a final concentration of 0.5% v/v or with compounds in DMSO with a resulting final DMSO concentration of 0.5% v/v. Compound treatment was done at concentrations of 0.39, 0.78, 1.56, 3.12, 6.24, 12.5, 25, 50, 100, and 200 uM in duplicate on each plate. Cells were treated with compounds for 1, 24, or 72 hr. Carbonyl […] m-chloro-phenylhydrazone (CCCP) and taxol were used as positive controls for mitochondrial function and cytoskeletal stability, respectively; DMSO served as the negative control for this experiment. Cells were fixed by the direct addition of 50 uL formaldehyde in Hank's Balanced Salt Solution (HBSS) to a final concentration of 3.7%. After incubation in the fixation medium for 30 min at room temperature (293-298 K), cells were rinsed twice with HBSS and treated with cell permeabilization buffer (16 uL of 0.5% Triton X-100) for 10 min at room temperature (293-298 K) before labeling. For mitochondrial membrane potential and mitochondrial measurements, pre-fixed cells were incubated with 50 uL of MitoTracker Red CMXRos (Invitrogen) at a concentration of 250 nM for 30 min before fixation. In the remaining cases, post-fixed cells were labeled by incubation with a multiplexed mixture of primary antibodies in HBSS for 60 min at room temperature (293-298 K) to detect immunoreactivity of c-Jun (1:500), phospho-histone H3 (1:100), phospho-histone H2A.x (1:200), p53 (1:400), alpha-tubulin (1:200) and Hoechst 33342 (2 ug/mL). Cells were labeled for multiplexed imaging on two separate plates: a) Hoechst 33342, MitoTracker Red, phospho-histone H3, and alpha-tubulin, and b) Hoechst 33342, phospho-histone H2A.x, and c-Jun. A final rinse with HBSS (50 uL) was performed before analysis. The primary and secondary antibodies for the proteins were phospho-histone H3 (rabbit anti-phospho-histone H3 and FITC-donkey anti-rabbit IgG), phospho-histone H2A.x (mouse anti-phospho-histone H2A.x and FITC-donkey anti-mouse IgG), c-Jun (rabbit anti-phospho-c-Jun and Cy3-donkey anti-rabbit IgG), p53 (sheep anti-p53 and Cy5-donkey anti-sheep IgG), alpha-tubulin (mouse anti-alpha-tubulin and Cy5-donkey anti-mouse IgG). These antibodies are available as the CellCiphr HepG2 assay kit (Millipore).Digital images of each well were captured using a Cellomics ArrayScan VTI (Thermo Scientific Cellomics) (0.8 NA objective, 0.63x optical coupler, and XF-93 filter set) at 20x magnification. The images were acquired using the autofocus feature of the ArrayScan instrument, which entails the following steps. First, the camera focuses on channel 1 (Hoechst 33342), where nuclei are identified. Second, a Z offset of 1 um is used for capturing mitochondria (MitoTracker Red). […]
Consider `COC(=O)N(C(=O)N1CO[C@@]2(C(=O)OC)Cc3cc(Cl)ccc3C2=N1)c1ccc(OC(F)(F)F)cc1`, for which the outcome was inactive.
For the molecule `O=c1n(Cl)c(=O)n(Cl)c(=O)n1Cl`, the molecule was called inactive.
Then `CCCN(CC)CC1COC2(CCC(C(C)(C)C)CC2)O1` (stereo not given), with “inactive”; and `O=C1C2CC=CCC2C(=O)N1SC(Cl)(Cl)Cl` (stereo not given), with “inactive”.
With `Nc1c(Cl)c(F)nc(OCC(=O)O)c1Cl`, the outcome was inactive.
The same measure for `CC1(C)C(C=C(Cl)Cl)C1C(=O)OC(C#N)c1cccc(Oc2ccccc2)c1` (stereo not given): “inactive”.
Consider `CNC(=O)N(C)c1nnc(C(C)(C)C)s1`, for which the outcome was inactive.
Then `COCC(=O)N(c1c(C)cccc1C)C(C)C(=O)OC` (stereo not given), with “inactive”; and `Cc1nc(N(C)C)nc(OC(=O)N(C)C)c1C`, with “inactive”.
Turning to `N#CN=C1SCCN1Cc1ccc(Cl)nc1`, the call was inactive.
For `CCOP(=O)(OCC)Oc1nc(Cl)c(Cl)cc1Cl`, the molecule was classed as inactive.
The same measure for `CC(C)Oc1cccc(NC(=O)c2ccccc2C(F)(F)F)c1`: “inactive”; for `O=C(Nc1ccccc1-c1ccc(Cl)cc1)c1cccnc1Cl`: “inactive”; for `Nc1c(Cl)c(Cl)nc(C(=O)O)c1Cl`: “inactive”.
The same measure for `CCOc1cc(C(C)(C)C)ccc1C1COC(c2c(F)cccc2F)=N1` (stereo not given): “inactive”; for `CSC(=O)c1c(C(F)F)nc(C(F)(F)F)c(C(=O)SC)c1CC(C)C`: “inactive”; for `CCOP(=S)(OCC)Oc1nc(Cl)n(C(C)C)n1`: “inactive”.
In the case of `CCSC(=O)N1CCCCCC1`, the call was inactive.
`COC(=O)NS(=O)(=O)c1ccc(N)cc1`: the outcome was inactive.
The same measure for `Cc1cnc(C2=NC(C)(C(C)C)C(=O)N2)c(C(=O)O)c1` (stereo not given): “inactive”.
Then `CCOC(=O)C(C)OC(=O)c1cc(Oc2ccc(C(F)(F)F)cc2Cl)ccc1[N+](=O)[O-]` (stereo not given), with “inactive”; and `CC1(C)CCC(=Cc2ccc(Cl)cc2)C1(O)Cn1cncn1` (stereo not given), with “inactive”; and `C=C(C)CN(CC)c1c([N+](=O)[O-])cc(C(F)(F)F)cc1[N+](=O)[O-]`, with “inactive”.
Then `CC(C)NC(=O)N1CC(=O)N(c2cc(Cl)cc(Cl)c2)C1=O`, with “inactive”; and `Clc1nc(Cl)nc(Nc2ccccc2Cl)n1`, with “inactive”.
Regarding `CCNC(=O)NC(=O)C(C#N)=NOC`, the call was inactive.
The same measure for `COCc1cnc(C2=NC(C)(C(C)C)C(=O)N2)c(C(=O)O)c1` (stereo not given): “inactive”; for `CCN(CC)C(=O)C(C)Oc1cccc2ccccc12` (stereo not given): “inactive”.
Then `CC(C)N1C(=O)c2ccccc2NS1(=O)=O`, with “inactive”.
Then `Cc1c(COC(=O)[C@@H]2[C@H](/C=C(\Cl)C(F)(F)F)C2(C)C)cccc1-c1ccccc1`, with “inactive”; and `CCCC(=NOCC)C1=C(O)CC(CC(C)SCC)CC1=O` (stereo not given), with “inactive”.
Consider `COC(=O)c1c(C(F)F)nc(C(F)(F)F)c(C2=NCCS2)c1CC(C)C`, for which the molecule was called inactive.
With `OC(c1ccc(Cl)cc1)(c1ccc(Cl)cc1)C(Cl)(Cl)Cl`, the molecule was called inactive.
Then `COCC(C)N(C(=O)CCl)c1c(C)csc1C` (stereo not given), with “inactive”.
The same measure for `COc1ccc(-c2ccccc2)cc1NNC(=O)OC(C)C`: “inactive”.
Turning to `N#Cc1c(Cl)cccc1Cl`, the result was inactive.
Then `COc1cc(OC)nc(NC(=O)NS(=O)(=O)c2ncccc2OCC(F)(F)F)n1`, with “inactive”.
The same measure for `CN/C(=N\[N+](=O)[O-])NCc1cnc(Cl)s1`: “inactive”.
In the case of `CCC(C)n1c(=O)[nH]c(C)c(Br)c1=O` (stereo not given), the molecule was classed as inactive.
With `Cc1ccc(N=CN(C)C=Nc2ccc(C)cc2C)c(C)c1`, the outcome was inactive.
